Results: the supplement of paper PMC9694430

Experiments:
Assay in all cases: thermal shift delta Tm vs DMSO control; higher = stronger stabilization (binding)
Settings in all cases: 12.5 µM; protein concentration 2 µM
[1] = test system: LOC_OS01G60330-cb001
How it was run: (§1)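 Rice kinase domain constructs were expressed in E. coli, purified, and tested by differential scanning fluorimetry with compound added in DMSO. Each well of a 96-well plate held 19.5 μl of 2 μM kinase in 100 mM potassium phosphate pH 7.5, 150 mM NaCl, 10% glycerol and 5 × SYPRO Orange, and fluorescence was read from 25°C to 95°C at 0.05°C/s. The melting temperature shift is the mean of triplicates, taken against protein with DMSO alone after Boltzmann fitting.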

[2] = test system: LOC_OS01G60700-cb002
How it was run: as §1

[3] = test system: LOC_OS01G67340-cb003
How it was run: as §1

[4] = test system: LOC_OS01G70970-cb002
How it was run: as §1

[5] = test system: LOC_OS02G07810-cb001
How it was run: as §1

[6] = test system: LOC_OS02G08530-cb003
How it was run: as §1

[7] = test system: LOC_OS02G14120-cb001
How it was run: as §1

[8] = test system: LOC_OS02G17970-cb001
How it was run: as §1

[9] = test system: LOC_OS02G45750-cb003
How it was run: as §1

[10] = test system: LOC_OS02G54510-cb004
How it was run: as §1

[11] = test system: LOC_OS03G04050-cb001
How it was run: as §1

[12] = test system: LOC_OS03G12390-cb001
How it was run: as §1

[13] = test system: LOC_OS03G27990-cb004
How it was run: as §1

[14] = test system: LOC_OS03G50450-cb001
How it was run: as §1

[15] = test system: LOC_OS03G50810-cb003
How it was run: as §1

[16] = test system: LOC_OS04G35114-cb001
How it was run: as §1

[17] = test system: T1, LOC_OS04G38480-cb003
T1 sequence (whole entry): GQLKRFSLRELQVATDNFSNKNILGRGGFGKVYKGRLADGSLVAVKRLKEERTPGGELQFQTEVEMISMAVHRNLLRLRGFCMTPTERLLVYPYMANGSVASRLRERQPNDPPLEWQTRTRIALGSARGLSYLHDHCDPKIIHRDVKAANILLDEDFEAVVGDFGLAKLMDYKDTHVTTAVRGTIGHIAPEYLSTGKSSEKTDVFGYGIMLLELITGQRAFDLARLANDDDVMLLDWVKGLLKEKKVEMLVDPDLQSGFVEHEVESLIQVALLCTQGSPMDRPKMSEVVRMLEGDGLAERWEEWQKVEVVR
How it was run: as §1

[18] = test system: T2, LOC_OS04G41100-cb001
T2 sequence (whole entry): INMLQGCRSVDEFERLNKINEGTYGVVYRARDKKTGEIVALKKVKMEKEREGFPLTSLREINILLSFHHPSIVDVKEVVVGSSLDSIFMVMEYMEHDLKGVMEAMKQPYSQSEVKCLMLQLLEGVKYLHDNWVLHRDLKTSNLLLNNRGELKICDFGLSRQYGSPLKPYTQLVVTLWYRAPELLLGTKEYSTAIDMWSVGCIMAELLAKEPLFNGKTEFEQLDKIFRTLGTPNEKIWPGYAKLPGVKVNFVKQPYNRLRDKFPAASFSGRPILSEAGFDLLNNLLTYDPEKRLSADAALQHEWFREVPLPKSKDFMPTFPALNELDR
How it was run: as §1

[19] = test system: LOC_OS01G57100-cb003
How it was run: as §1

[20] = test system: LOC_OS01G63280-cb003
How it was run: as §1

Structure (SMILES)	thermal shift delta Tm [1]	thermal shift delta Tm [2]	thermal shift delta Tm [3]	thermal shift delta Tm [4]	thermal shift delta Tm [5]	thermal shift delta Tm [6]	thermal shift delta Tm [7]	thermal shift delta Tm [8]	thermal shift delta Tm [9]	thermal shift delta Tm [10]	thermal shift delta Tm [11]	thermal shift delta Tm [12]	thermal shift delta Tm [13]	thermal shift delta Tm [14]	thermal shift delta Tm [15]	thermal shift delta Tm [16]	thermal shift delta Tm [17]	thermal shift delta Tm [18]	thermal shift delta Tm [19]	thermal shift delta Tm [20]
CC(C)=CC[C@@H](O)C1=CC(=O)c2c(O)ccc(O)c2C1=O [Shikonin]	-0.94 °C	3.41 °C	-2.36 °C	-5.42 °C	0.63 °C	-0.15 °C	-4.81 °C	3.84 °C	0 °C	-0.56 °C	0.62 °C	-4.26 °C	-2.32 °C	-1.22 °C	0 °C	3.21 °C	-2.82 °C	-0.35 °C	–	–
CNC(=O)c1ccc(C)c(-n2c(C)cc(OCc3ccc(F)cc3F)c(Br)c2=O)c1	0.78 °C	1.45 °C	-0.29 °C	0.12 °C	1.25 °C	0.96 °C	0.27 °C	0.83 °C	0.5 °C	0.06 °C	0.28 °C	0.6 °C	0.15 °C	0.27 °C	0.59 °C	0.14 °C	0.62 °C	0.73 °C	2.4 °C	0.3 °C
O=C(O)c1cc(O)c2c(c1)[C@@H]([C@H]1c3cc(C(=O)O)cc(O)c3C(=O)c3c(O[C@@H]4O[C@H](CO)[C@@H](O)[C@H](O)[C@H]4O)cccc31)c1cccc(O[C@@H]3O[C@H](CO)[C@@H](O)[C@H](O)[C@H]3O)c1C2=O [Sennoside B]	–	2.73 °C	–	1.98 °C	0.69 °C	0.42 °C	0.03 °C	3.25 °C	0.1 °C	-0.47 °C	1.23 °C	0.74 °C	0.89 °C	0.17 °C	1.04 °C	0.32 °C	3.9 °C	0.24 °C	5.41 °C	19.9 °C
O=c1cc(-c2ccccc2)oc2c(O)c(O)ccc12 [7,8-Dihydroxyflavone]	-0.01 °C	3.2 °C	0.96 °C	-0.06 °C	2.73 °C	1.59 °C	0.71 °C	3.29 °C	1.01 °C	0.54 °C	1.54 °C	0.5 °C	0.49 °C	0.77 °C	0.46 °C	-0.74 °C	0.33 °C	-0.06 °C	5.23 °C	1.34 °C
O=C1Nc2ccccc2/C1=C1/Nc2ccccc2C1=O [Indirubin]	1.8 °C	2.12 °C	0.71 °C	0.76 °C	1.4 °C	1.85 °C	-0.51 °C	0.97 °C	2.07 °C	0.45 °C	0.62 °C	0.59 °C	0.23 °C	0.08 °C	1.48 °C	3.86 °C	0.97 °C	0.98 °C	0.93 °C	0.55 °C
O=c1c(O)c(-c2cc(O)c(O)c(O)c2)oc2cc(O)cc(O)c12 [Myricetin]	8.95 °C	-2.19 °C	2.79 °C	2.23 °C	2.22 °C	2.57 °C	2.73 °C	5.74 °C	0.6 °C	-0.42 °C	1.12 °C	1.2 °C	1.89 °C	2.61 °C	-0.73 °C	2.51 °C	3.89 °C	0.92 °C	7.25 °C	–
O=C(NCCO)c1cccc(-c2cc(Nc3ccc(OC(F)(F)F)cc3)ncn2)c1	0.68 °C	0.09 °C	0.88 °C	0.38 °C	0.33 °C	0.44 °C	-0.05 °C	0.95 °C	-1.95 °C	0.81 °C	0.63 °C	-0.13 °C	0.4 °C	0.68 °C	0.15 °C	0.49 °C	0.52 °C	0.56 °C	1.41 °C	0.31 °C
Cc1ccccc1-n1c(Cn2nc(-c3cccc(O)c3)c3c(N)ncnc32)nc2cccc(C)c2c1=O	0.24 °C	1.19 °C	0.86 °C	0.24 °C	1.1 °C	0.86 °C	-1.12 °C	-0.12 °C	-2.16 °C	-0.05 °C	-0.24 °C	-0.5 °C	–	0.05 °C	0.27 °C	0.34 °C	–	–	1.41 °C	0.18 °C
